# From PubChem
# A selection: hits, their analogues and other compounds. The true share with any hit is near 3.5%.
# GPR151 ag: activates the human receptor GPR151; PathHunter beta-arrestin GPR151 cells, luminescence; activation, % at 11.2 µM; 650,000 tested, 1% active; in the data active means activation above about 4.9%;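 further: 0% = median of compound wells and 100% = cells with positive control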
# FBW7 act: activators of human E3 ligase FBW7; 650,000 tested, 0.13% active; AID 1259310; AlphaScreen FBW7–phospho-cyclin E peptide binding, activator screen; normalized activity (activation), % at 26.1 µM; in the data active means normalized activity above about 1.9%;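 further: purified mutant Fbw7 with reduced substrate affinity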
# MITF primary: human MITF inhibition, primary screen | O75030 | AlphaScreen MITF homodimerization, bead proximity signal | inhibition, % at 2.6 µM | 650,000 tested, 0.91% active | AID 1259374; in the data active means inhibition above about 50%;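 further: 0% = vehicle wells with protein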
# Target sequence (O75030 whole entry, looked up): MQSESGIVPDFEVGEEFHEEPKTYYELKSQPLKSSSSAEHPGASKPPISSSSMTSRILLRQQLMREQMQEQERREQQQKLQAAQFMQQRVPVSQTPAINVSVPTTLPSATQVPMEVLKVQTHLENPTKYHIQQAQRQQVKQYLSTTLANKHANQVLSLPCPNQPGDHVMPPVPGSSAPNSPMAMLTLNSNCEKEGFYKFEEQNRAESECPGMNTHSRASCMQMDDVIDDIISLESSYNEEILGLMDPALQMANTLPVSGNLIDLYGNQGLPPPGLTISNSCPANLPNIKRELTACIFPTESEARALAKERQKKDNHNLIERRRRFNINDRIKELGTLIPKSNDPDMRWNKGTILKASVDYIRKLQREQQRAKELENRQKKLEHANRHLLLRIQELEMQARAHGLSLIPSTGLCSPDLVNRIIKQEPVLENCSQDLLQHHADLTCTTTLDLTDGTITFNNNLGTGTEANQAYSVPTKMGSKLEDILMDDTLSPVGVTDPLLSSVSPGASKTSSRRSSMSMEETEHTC
# TEAD-YAP inh: TEAD-YAP interaction inhibition | HEK-TIYL cells, TEAD-Gal4/YAP UAS-luciferase luminescence | 640,000 tested, 1.4% active | inhibition, % at 9.12 µM | AID 1259422; in the data active means inhibition above about 32%;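 further: 0% = median of test compound wells and 100% = reference inhibitor wells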
# * = called active by the depositor.
SMILES,GPR151 ag,FBW7 act,MITF primary,TEAD-YAP inh
NC(=O)c1c(NC(=O)c2nc3ccccc3s2)sc2c1CCCCC2,-2,0,15,62*
CCCC(=O)Nc1ccc(-c2nc3cccnc3s2)cc1,-2,0,9,15
CC(=O)N1CCSc2cc(S(=O)(=O)NCCCc3ccccc3)ccc21,2,0,9,35*
O=C(/C=C/c1ccc2c(c1)OCCCO2)c1cc([N+](=O)[O-])ccc1O,-4,0,15,79*
CCCCN(C)c1nnc(NC(=O)Nc2ccc(CC(=O)OCC)cc2)s1,0,0,7,2
Cc1cccc(OCC(=O)Nc2ccc3c(c2)CCCN3C(=O)c2cccs2)c1,0,0,9,3
CCOc1ccc(NC(=O)/C(C#N)=C/C2=Cc3ccccc3OC2C)cc1 (centres undefined),0,0,15,-5
CC(=O)c1ccc(NC(=O)c2scc3c2CCCC3)cc1,0,0,4,72*
Cc1c(O)ccc(/C=N/Nc2ncccc2[N+](=O)[O-])c1O,-9,0,-5,71*
Oc1c(C(O)(C(F)(F)F)C(F)(F)F)ccc2cccnc12,-2,0,47,49*
CCOC(=O)CSC1=C(C#N)C(c2ccc(C)o2)CC(=O)N1 (centres undefined),1,0,6,60*
O=c1c(=NNc2ccccc2Cl)c(=O)c2ccccc12,1,0,-1,58*
COc1ccc(C(=O)OCc2cccc([N+](=O)[O-])c2)cc1,4,0,-3,2
COc1ccc(C(=O)NCc2ccc(S(N)(=O)=O)cc2)cc1OC,1,2.4*,12,0
N#C/C(=C\c1cc([N+](=O)[O-])ccc1Cl)c1nn(CCO)c(N)c1C#N,0,0,10,67*
Cc1nc2ccccc2nc1N/N=C/c1ccc(O)c(C)c1O,-1,0,-1,-14
CCOC(=O)CS(=O)(=O)c1ccc(C(=O)N2CCN(c3cccc(C)c3)C(C)C2)cc1[N+](=O)[O-] (centres undefined),0,0,-7,52*
CCN=c1scc(-c2ccccc2)n1/N=C/c1ccccn1,-2,-1,1,55*
O=C1OC(/C=C/c2cccc(Cl)c2Cl)=NC/1=C\c1ccccc1Cl,-1,0,-9,-5
Oc1cccc2ccc(/C=N/Nc3ccc4ccccc4n3)nc12,-3,0,-10,33*
CC1CCN(S(=O)(=O)c2ccc(NC(=O)/C=C/c3ccc4c(c3)OCO4)cc2)CC1,0,0,13,44*
CCOc1cccc(/C=C2/NC(=S)NC2=O)c1O,-2,0,11,51*
CC(C)(C)c1ccc(OCCCC(=O)Nc2nccs2)cc1,0,0,9,-14
OCCN(CCO)Cc1ccc(Cl)c(Cl)c1,-1,0,16,1
Cc1ccccc1NC(=O)c1cnn2ccccc12,-3,1,11,-56
SMILES,GPR151 ag,FBW7 act,MITF primary,TEAD-YAP inh
CCCCNc1ncnc2sc(C)cc12,0,0,1,37*
Cc1[nH]n(-c2ccccc2)c(=O)c1C=Nc1ccc(N(C)C)cc1,0,0,63*,21
CC(=O)N(C1=C(N2CCOCC2)C(=O)c2ccccc2C1=O)c1ccc(Cl)c(Cl)c1,-3,0,117*,40*
CS(=O)(=O)C1=NSC2=NC(=O)/C(=C\c3ccc(SCc4ccco4)o3)C(=N)N21,0,-1,72*,1
Brc1ccc(CN2CCC(N3CCCCC3)CC2)cc1,-1,0,42,-8
O=C(O)CCC(=O)Nc1ccc(Cl)c(C(=O)O)c1,-1,0,6,9
COC(=O)c1sccc1NC(=O)Cn1c(-c2nonc2N)nc2ccccc21,1,0,-8,50*
COc1ccc2c(c1)C(=NN=C(N)N)c1cc(OC)ccc1-2,0,0,-11,59*
Cc1cccc(N2CCN(C(=O)c3c(-c4ccccc4)noc3C)CC2)c1C,0,0,-7,53*
CC1Cc2ccccc2N1C(=O)CSc1nnc(Cc2cccs2)n1C (centres undefined),0,0,-4,47*
COc1ccc(-c2nc3ccc(C(=O)NC4CCCCCCC4)cc3nc2-c2ccc(OC)cc2)cc1,0,0,-7,2
CC(Nc1cccc2ccccc12)C(=O)N/N=C/c1ccc(O)cc1 (centres undefined),0,0,8,34*
CCOC(=O)c1c(NC(=O)c2ccc(C)cc2)sc(C(=O)Nc2ccccc2)c1C,1,1,-4,-7
Oc1ccccc1NC(c1cccnc1)c1ccc2cccnc2c1O (centres undefined),-1,0,98*,7
Cc1ccc(-c2nc(N3CCN(C)CC3)c3ccccc3n2)cc1,-1,0,12,-6
CCOc1ccc(S(=O)(=O)Nc2ccc(C(F)(F)F)cc2)cc1,0,0,11,5
Nc1nonc1N=NN(CC(=O)Nc1c(Cl)cccc1Cl)c1nonc1N,-1,0,8,-3
CCn1nnc(NC(=O)c2ccc(OC(C)C)cc2)n1,-5,0,9,44*
Cn1c(Nc2nc(NCc3nc4ccccc4[nH]3)c3ncn(-c4ccccc4)c3n2)nc2ccccc21,0,0,10,19
CCN(CC)CC(O)COc1ccc(Br)cc1 (centres undefined),1,0,4,-6
Cc1ccc2nc(-c3ccc4c(c3)NC(=O)CO4)cn2c1,-1,0,3,-49
CC(C)CNS(=O)(=O)c1ccc(CCC(=O)NC2CCCCCC2)cc1,0,0,9,-2
COc1ccc(CCS(=O)(=O)NCCc2ccc(N3CCCC3)cc2)cc1,1,0,20,15
CN(C)c1cccc(Nc2cc(NCc3ccccc3)ncn2)c1,0,0,5,-10
C=CCn1c(SCC(=O)Nc2cccc([N+](=O)[O-])c2)nnc1-c1ccccc1O,1,0,-8,31
COCCNC(=O)/C(C#N)=C/c1cc(C)n(-c2ccccc2)c1C,0,0,1,65*
CC(C#N)CN1N=C(c2ccccc2)Cn2c(cc3sccc32)C1=O (centres undefined),0,0,2,-5
CCC1CCCCN1CCN1C(=O)C2C(C(=O)Nc3ccc(OC)cc3)C3C=CC2(O3)C1C(=O)NC1CCCC(C)C1C (centres undefined),0,0,4,-2
Nc1ccc(C(=O)Nc2ccc(N)cc2N)cc1,4,0,4,9
O=C1C(=O)N(CCN2CCOCC2)C(c2cccs2)/C1=C(/O)c1ccc(F)cc1 (centres undefined),-1,0,5,-5
